Data on seven compounds can be found in ChEMBL document CHEMBL1961873, “Compounds: GSK PKIS; Assays: Nanosyn kinase panel” (2012).

Assay [1] deals with Tyrosine-protein kinase Fer (Homo sapiens) (UniProt P16591). The conditions noted are these: at 1 µM.
For assay [2], the target named is Tyrosine-protein kinase Fes/Fps (Homo sapiens) (UniProt P07332). The conditions noted are these: at 0.1 µM.
For assay [3] the target is unchanged. The conditions noted are these: at 1 µM.
In assay [4] the target is Fibroblast growth factor receptor 1 (Homo sapiens) (UniProt P11362). The conditions noted are these: at 0.1 µM.
For assay [5] the target is unchanged. The conditions noted are these: at 1 µM.
Assay [6] concerns the target Fibroblast growth factor receptor 2 (Homo sapiens) (UniProt P21802). The conditions noted are these: at 0.1 µM.
Assay [7] has the same target. The conditions noted are these: at 1 µM.
Assay [8] addresses Fibroblast growth factor receptor 3 (Homo sapiens) (UniProt P22607). The conditions noted are these: at 0.1 µM.
Assay [9] shares this target. The conditions noted are these: at 1 µM.
In assay [10] the target is Fibroblast growth factor receptor 4 (Homo sapiens) (UniProt P22455). The conditions noted are these: at 0.1 µM.
Chain of Fibroblast growth factor receptor 4 (Homo sapiens) (P22455 22-802 limits assumed): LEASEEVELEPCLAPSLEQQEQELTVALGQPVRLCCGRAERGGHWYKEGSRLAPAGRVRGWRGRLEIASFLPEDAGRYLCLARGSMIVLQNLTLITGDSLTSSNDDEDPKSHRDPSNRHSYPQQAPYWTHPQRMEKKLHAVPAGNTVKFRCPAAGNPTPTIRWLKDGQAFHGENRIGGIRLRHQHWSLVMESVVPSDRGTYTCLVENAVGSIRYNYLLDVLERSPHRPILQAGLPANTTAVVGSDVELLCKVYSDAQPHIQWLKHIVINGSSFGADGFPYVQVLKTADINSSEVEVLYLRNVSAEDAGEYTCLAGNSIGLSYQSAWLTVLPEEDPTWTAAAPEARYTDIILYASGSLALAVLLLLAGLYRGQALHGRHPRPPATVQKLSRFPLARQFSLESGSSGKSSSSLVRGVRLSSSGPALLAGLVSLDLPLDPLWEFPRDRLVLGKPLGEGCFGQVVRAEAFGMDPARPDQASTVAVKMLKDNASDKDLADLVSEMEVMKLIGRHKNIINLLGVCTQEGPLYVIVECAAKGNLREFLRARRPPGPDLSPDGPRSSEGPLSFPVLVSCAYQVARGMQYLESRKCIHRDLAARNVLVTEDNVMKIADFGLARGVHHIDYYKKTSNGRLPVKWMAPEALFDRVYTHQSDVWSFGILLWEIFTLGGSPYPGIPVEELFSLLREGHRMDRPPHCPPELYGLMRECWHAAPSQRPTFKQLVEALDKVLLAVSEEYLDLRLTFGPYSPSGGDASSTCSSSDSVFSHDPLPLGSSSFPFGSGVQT
Assay [11] has the same target. The conditions noted are these: at 1 µM.
Assay [12] deals with Tyrosine-protein kinase Fgr (Homo sapiens) (UniProt P09769). The conditions noted are these: at 0.1 µM.
Chain of Tyrosine-protein kinase Fgr (Homo sapiens) (P09769 2-529 limits assumed): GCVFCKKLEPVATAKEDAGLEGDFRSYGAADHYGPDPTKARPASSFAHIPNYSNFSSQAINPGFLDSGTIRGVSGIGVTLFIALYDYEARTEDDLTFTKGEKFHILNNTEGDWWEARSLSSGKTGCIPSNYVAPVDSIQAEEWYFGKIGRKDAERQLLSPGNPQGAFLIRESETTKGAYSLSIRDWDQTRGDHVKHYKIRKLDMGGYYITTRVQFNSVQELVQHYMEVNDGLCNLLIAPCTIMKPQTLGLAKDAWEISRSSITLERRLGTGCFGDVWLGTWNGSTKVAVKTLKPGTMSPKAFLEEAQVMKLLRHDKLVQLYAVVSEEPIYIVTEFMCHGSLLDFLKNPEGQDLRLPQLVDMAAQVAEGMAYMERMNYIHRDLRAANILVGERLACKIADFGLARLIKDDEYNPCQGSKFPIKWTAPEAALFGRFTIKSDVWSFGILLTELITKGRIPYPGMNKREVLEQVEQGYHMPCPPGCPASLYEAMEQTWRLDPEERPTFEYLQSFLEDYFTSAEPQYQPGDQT
For assay [13] the target is unchanged. The conditions noted are these: at 1 µM.
Assay [14] addresses Vascular endothelial growth factor receptor 1 (Homo sapiens) (UniProt P17948). The conditions noted are these: at 0.1 µM.
The target is the same in assay [15]. The conditions noted are these: at 1 µM.
Assay [16] concerns the target Receptor-type tyrosine-protein kinase FLT3 (Homo sapiens) (UniProt P36888). The conditions noted are these: at 0.1 µM.
For assay [17] the target is unchanged. The conditions noted are these: at 1 µM.
In assay [18] the test system is T1, Receptor-type tyrosine-protein kinase FLT3 (Homo sapiens), P36888 [D835Y].
T1 sequence (whole entry): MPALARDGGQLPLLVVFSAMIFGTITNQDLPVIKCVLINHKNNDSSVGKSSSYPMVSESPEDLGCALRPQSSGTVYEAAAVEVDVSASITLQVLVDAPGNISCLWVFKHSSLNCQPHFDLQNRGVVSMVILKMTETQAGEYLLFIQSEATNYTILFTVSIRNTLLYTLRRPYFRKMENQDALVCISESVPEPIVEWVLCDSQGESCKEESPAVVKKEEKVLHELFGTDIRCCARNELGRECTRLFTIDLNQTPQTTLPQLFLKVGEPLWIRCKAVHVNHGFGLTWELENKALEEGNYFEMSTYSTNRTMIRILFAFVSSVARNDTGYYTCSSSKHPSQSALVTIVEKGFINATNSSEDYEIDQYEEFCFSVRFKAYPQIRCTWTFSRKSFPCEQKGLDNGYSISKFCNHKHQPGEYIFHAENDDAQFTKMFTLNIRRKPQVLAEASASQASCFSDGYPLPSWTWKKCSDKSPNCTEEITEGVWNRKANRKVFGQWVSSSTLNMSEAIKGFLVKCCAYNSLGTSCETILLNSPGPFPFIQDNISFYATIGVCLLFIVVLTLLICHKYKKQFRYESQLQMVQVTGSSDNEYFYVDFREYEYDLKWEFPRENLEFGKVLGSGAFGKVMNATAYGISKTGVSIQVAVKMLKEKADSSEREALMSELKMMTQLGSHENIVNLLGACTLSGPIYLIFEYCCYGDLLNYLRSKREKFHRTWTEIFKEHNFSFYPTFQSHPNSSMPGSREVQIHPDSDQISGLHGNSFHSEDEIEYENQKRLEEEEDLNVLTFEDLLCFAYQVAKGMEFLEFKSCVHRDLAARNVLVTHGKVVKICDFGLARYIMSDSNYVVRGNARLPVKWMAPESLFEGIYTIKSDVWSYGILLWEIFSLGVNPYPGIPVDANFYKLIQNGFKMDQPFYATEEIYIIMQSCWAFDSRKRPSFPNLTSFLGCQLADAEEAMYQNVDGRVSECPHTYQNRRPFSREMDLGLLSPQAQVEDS
The conditions noted are these: at 0.1 µM.

The target of assay [19] is Non-receptor tyrosine-protein kinase TYK2 (Homo sapiens) (UniProt P29597). The conditions noted are these: at 1 µM.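 Further: values are mean percent inhibition of TYK2 kinase.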
Assay [20] deals with T2, Tyrosine-protein kinase receptor TYRO3 (Homo sapiens) (UniProt Q06418).
T2 sequence (whole entry): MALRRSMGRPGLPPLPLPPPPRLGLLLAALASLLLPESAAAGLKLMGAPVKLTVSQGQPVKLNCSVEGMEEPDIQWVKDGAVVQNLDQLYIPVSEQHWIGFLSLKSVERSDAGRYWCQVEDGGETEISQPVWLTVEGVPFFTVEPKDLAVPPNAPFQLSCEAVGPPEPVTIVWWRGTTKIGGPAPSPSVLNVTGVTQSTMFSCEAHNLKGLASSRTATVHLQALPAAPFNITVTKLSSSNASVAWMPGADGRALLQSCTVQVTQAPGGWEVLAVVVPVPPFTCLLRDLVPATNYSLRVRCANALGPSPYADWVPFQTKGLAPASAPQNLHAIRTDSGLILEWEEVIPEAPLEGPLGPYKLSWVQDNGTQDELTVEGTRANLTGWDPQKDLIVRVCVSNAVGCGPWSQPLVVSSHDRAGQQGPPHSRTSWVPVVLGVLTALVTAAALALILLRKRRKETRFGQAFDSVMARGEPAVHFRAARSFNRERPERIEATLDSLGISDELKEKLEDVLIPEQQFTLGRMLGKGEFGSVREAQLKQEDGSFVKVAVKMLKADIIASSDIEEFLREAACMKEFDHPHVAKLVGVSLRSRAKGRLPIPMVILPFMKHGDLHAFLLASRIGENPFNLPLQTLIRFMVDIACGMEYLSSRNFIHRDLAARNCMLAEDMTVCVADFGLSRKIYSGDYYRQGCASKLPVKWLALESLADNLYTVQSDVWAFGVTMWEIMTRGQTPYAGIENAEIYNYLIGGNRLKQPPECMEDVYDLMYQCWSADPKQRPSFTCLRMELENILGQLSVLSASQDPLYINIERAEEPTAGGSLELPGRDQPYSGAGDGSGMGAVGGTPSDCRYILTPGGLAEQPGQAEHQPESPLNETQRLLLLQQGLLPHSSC
The conditions noted are these: at 0.1 µM.

Chain of Fibroblast growth factor receptor 3 (Homo sapiens) (P22607 23-806 limits assumed): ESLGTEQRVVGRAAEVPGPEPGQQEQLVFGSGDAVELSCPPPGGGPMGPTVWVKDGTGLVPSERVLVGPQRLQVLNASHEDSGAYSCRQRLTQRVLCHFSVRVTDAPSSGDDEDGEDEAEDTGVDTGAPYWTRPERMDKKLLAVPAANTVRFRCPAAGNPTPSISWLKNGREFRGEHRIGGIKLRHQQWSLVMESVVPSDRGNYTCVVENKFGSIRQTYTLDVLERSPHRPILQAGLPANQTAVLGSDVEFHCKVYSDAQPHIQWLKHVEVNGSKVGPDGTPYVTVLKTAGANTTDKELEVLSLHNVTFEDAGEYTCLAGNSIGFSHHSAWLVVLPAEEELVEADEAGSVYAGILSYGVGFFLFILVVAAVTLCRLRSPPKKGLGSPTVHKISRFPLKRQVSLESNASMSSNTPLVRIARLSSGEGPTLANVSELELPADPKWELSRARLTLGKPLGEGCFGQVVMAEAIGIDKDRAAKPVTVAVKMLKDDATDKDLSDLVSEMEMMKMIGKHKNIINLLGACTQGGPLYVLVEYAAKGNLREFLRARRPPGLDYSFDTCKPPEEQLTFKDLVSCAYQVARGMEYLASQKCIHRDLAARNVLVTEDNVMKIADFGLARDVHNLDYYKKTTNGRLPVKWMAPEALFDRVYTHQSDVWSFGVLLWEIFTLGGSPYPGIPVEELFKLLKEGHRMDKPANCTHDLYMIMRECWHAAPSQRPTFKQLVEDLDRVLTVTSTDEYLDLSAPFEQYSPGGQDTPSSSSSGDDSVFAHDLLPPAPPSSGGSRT
Chain of Tyrosine-protein kinase Fer (Homo sapiens) (P16591 whole entry, looked up): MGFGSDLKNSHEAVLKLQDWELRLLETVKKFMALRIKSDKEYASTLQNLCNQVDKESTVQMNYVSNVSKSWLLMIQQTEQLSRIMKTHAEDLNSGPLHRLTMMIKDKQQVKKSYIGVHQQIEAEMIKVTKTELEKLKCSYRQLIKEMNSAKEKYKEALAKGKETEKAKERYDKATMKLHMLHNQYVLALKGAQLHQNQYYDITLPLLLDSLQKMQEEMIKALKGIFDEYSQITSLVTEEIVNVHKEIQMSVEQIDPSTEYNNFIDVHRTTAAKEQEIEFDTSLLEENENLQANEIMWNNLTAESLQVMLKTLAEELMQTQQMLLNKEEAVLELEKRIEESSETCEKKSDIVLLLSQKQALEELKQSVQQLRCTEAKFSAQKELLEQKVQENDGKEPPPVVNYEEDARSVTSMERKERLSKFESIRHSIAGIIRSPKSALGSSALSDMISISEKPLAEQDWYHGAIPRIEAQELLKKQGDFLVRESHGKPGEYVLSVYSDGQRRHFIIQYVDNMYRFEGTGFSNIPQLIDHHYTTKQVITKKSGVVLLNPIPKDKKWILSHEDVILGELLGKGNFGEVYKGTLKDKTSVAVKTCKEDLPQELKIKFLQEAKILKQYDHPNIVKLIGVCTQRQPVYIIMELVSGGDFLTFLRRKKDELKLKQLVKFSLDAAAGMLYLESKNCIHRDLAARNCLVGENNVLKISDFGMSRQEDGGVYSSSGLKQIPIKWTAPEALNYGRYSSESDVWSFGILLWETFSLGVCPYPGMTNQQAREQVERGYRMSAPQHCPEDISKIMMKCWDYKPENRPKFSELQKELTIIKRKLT
Chain of Fibroblast growth factor receptor 2 (Homo sapiens) (P21802 22-821 limits assumed): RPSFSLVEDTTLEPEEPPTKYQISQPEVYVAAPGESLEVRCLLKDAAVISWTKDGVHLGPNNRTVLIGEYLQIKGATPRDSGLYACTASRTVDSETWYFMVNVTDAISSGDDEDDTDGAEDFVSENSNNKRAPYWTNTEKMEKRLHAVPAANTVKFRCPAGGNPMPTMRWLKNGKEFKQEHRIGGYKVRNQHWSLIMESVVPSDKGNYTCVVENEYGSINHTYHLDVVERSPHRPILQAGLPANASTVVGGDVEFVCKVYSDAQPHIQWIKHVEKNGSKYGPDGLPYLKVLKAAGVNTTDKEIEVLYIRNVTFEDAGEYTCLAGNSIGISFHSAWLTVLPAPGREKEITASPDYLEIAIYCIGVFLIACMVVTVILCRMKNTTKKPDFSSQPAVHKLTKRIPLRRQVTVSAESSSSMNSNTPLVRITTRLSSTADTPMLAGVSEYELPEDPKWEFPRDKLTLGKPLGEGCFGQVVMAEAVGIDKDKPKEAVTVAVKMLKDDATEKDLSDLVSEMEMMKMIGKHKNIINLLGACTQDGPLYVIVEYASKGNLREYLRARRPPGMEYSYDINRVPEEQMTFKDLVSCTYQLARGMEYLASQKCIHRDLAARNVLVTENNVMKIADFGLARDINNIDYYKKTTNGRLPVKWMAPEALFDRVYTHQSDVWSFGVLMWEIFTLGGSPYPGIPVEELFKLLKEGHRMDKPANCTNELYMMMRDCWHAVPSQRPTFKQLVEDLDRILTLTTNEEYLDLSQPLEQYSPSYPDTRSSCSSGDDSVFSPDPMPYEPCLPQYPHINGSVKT
Chain of Vascular endothelial growth factor receptor 1 (Homo sapiens) (P17948 whole entry): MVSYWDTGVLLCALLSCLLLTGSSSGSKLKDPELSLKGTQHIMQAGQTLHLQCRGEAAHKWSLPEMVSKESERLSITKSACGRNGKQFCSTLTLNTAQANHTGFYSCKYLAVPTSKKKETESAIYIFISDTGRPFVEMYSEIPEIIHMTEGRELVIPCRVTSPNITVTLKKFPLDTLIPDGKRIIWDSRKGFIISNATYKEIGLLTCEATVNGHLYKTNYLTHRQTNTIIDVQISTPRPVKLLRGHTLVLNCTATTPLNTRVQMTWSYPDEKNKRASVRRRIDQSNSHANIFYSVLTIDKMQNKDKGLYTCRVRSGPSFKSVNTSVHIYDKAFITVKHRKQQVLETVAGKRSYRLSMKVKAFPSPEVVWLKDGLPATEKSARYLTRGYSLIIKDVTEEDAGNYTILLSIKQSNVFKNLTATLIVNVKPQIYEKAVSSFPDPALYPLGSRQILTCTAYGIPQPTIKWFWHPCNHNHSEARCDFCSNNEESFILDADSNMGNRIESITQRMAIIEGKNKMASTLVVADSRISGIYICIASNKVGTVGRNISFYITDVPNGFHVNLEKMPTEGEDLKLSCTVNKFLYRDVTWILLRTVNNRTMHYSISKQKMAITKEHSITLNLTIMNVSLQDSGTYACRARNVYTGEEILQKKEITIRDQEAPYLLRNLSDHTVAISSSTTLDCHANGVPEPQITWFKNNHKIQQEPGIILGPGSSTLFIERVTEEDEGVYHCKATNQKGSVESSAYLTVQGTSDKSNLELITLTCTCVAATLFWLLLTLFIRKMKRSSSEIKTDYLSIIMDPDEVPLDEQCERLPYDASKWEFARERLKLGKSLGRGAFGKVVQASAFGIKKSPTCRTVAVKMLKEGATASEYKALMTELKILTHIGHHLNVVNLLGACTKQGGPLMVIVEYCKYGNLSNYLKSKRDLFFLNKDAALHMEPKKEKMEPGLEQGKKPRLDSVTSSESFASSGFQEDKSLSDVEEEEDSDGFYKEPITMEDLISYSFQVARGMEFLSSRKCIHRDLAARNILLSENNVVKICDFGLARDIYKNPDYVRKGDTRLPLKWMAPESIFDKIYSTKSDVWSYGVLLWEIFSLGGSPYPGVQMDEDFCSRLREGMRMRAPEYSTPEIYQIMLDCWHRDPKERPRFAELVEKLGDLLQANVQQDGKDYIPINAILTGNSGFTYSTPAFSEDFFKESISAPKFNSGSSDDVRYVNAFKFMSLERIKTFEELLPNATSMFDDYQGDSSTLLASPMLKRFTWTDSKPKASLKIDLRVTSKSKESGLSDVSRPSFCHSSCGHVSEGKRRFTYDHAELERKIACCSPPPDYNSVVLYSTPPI

Consider `Cc1cc(-c2ccco2)cc(C)c1/C=C/c1cncc(-c2nn[nH]n2)c1`, for which the inhibition in [1] is 7.85%; in [2], 1.75%; in assay [3], 1.63%; in assay [4], -0.88%; in assay [5], 2.5%; in [6], 1.69%. Also, the inhibition in assay [7] is 1.54%; in assay [8], -0.36%; in assay [9], 3.17%; in assay [10], 1.4%; in assay [11] it was 1.04%; in assay [12], 3.13%. Moreover, the inhibition in assay [13] is 6.29%; in [14] it was -0.74%; in [15], 1.77%; in assay [16] it was 1.31%; in assay [17], 1.79%; in assay [18], -3.95%. The results for the inhibition in [19] and in [20] were 2.63% and 0.37%, respectively.
Regarding `NS(=O)(=O)c1ccc(-c2ccc3c(NC(=O)C4CC4)n[nH]c3c2)cc1`, the inhibition in assay [1] was -0.03%; in assay [2], 1.35%; in assay [3] it was 2.53%; in assay [4], 2.31%; in [5], 7.63%; in assay [6] it was 7.91%. Also, the inhibition in assay [7] is 6%; in assay [8], 3.47%; in assay [9], 5.72%; in assay [10] it was 0.67%; in assay [11], -0.07%; in assay [12], 1.76%. In addition, the inhibition was 6.23% in assay [13]; 0.3% in [14]; 1.37% in assay [15]; -1.65% in [16]; 3.53% in assay [17]; 2.16% in assay [18]. In addition, the values for the inhibition in assay [19] and in [20] were -4.76% and 3.34%, respectively.
With `COc1cccc(COc2cc(-n3cnc4ccccc43)sc2C(N)=O)c1`, the inhibition is 3.72% in assay [1]; 0.11% in assay [2]; 0.56% in [3]; -3.37% in [4]; -0.23% in assay [5]; -0.92% in assay [6]. Moreover, the inhibition in assay [7] was 3.02%; in assay [8] it was -1.31%; in [9] it was 0.24%; in [10], -1.48%; in assay [11] it was 1.25%; in [12] it was 1.93%. Besides, the inhibition is 1.54% in assay [13]; -2.33% in assay [14]; -0.83% in assay [15]; -1.3% in assay [16]; -4.17% in assay [17]; -9.33% in [18]. The inhibition is -0.53% in assay [19] and -0.84% in [20].
As for `CCn1c(-c2nonc2N)nc2c(C#CC(C)(C)O)nc(O[C@@H](CN)c3ccccc3)cc21`, the inhibition is 11.6% in [1]; -0.28% in [2]; 5.21% in assay [3]; -5.77% in [4]; 6.16% in [5]; 0.17% in assay [6]. In addition, the inhibition in assay [7] is 1.12%; in assay [8], -1.56%; in assay [9], -0.33%; in [10] it was 0.28%; in [11] it was 1.13%; in [12] it was 3.54%. The inhibition is 28.6% in assay [13]; 36.1% in assay [14]; 79.8% in assay [15]; -2.74% in assay [16]; -0.29% in assay [17]; 2.74% in assay [18]. Also, the inhibition in [19] came to 1.49%; in assay [20] it was 0.32%.
Regarding `COc1cc2c(cc1Nc1nc(Nc3ccsc3C(N)=O)c3cc[nH]c3n1)N(C(=O)CN(C)C)CCC2`, the inhibition was 81.6% in assay [1]; 77.9% in assay [2]; 86.8% in [3]; -0.88% in [4]; -1.8% in assay [5]; 1.41% in [6]. For the same compound, the inhibition in [7] is 0.97%; in assay [8], 0.66%; in assay [9] it was 2.61%; in assay [10] it was -1.12%; in assay [11] it was 1.79%; in [12], 7.89%. Further, the inhibition in assay [13] is 10.7%; in assay [14], -1.61%; in assay [15] it was 1.49%; in [16], -1.64%; in assay [17], 1.45%; in assay [18], -8.75%. Moreover, the inhibition in [19] was -1.13%.
As for `CCn1c(-c2nonc2N)nc2c(C#CC(C)(C)O)ncc(OCC3CCNCC3)c21`, the inhibition in assay [1] was 6.84%; in [2], 2.17%; in [3] it was 4.04%; in assay [4], -2.34%; in [5], -0.27%; in assay [6], -1.71%. Besides, the inhibition in [7] was 3.89%; in assay [8], 1.17%; in assay [9], -1.22%; in assay [10] it was -6.83%; in assay [11], -3.68%; in assay [12], 5.04%. Moreover, the inhibition in assay [13] is 4.9%; in assay [14] it was 2.92%; in assay [15] it was 23.5%; in [16], -0.18%; in assay [17], 4.4%; in assay [18], 3.83%. Further, the inhibition in assay [19] stood at 1.52%; in [20] it was 2.77%.
Regarding `NC(=O)c1sc(-n2cnc3cc(C(F)(F)F)ccc32)cc1OCc1ccccc1Br`, the inhibition in assay [1] is 6.44%; in assay [2], 2.76%; in [3], 1.99%; in assay [4], -2.05%; in assay [5], 1.74%; in [6], 2.24%. The inhibition in assay [8] was 1.69%; in [9], 2.38%; in assay [10], 2.01%; in assay [11], -0.34%; in [12] it was 2.13%; in assay [13], 2.99%. Also, the inhibition was -0.46% in assay [14]; -0.01% in assay [15]; 0.18% in assay [16]; 3.13% in assay [17]; -3.16% in assay [18]; -3.05% in assay [19]. In addition, the inhibition in assay [20] was 1.7%.
